# Measured values published in PubChem BioAssay (EPA / NIEHS).
# Results filed as inconclusive are left out. The source made the active and inactive calls. Rule for the calls, unless noted: active = hit-call score of the fitted dose curve at least 0.9, where 1 is the maximum; inconclusive = response in the unintended direction; inactive = score below 0.9.
# Assays:
# [1] = ATG_Hpa5_TRANS: Attagene TRANS-FACTORIAL HepG2 Assay for human GAL4-Hpa5 Hepatocyte Transcription Factor Basal Promoter (AID 2282975); settings: HepG2 Attagene GAL4-Hpa5 transcription reporter;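 note: hits are increases in reporter mRNA over DMSO baseline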
# In short: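 Basal-promoter GAL4 background control within the HepG2 trans-factorial panel of transiently transfected reporter units. Reporter mRNA is measured 24 h after dosing by RT-PCR and capillary electrophoresis, fitted for gain of signal versus DMSO.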
# [2] = target: Glucocorticoid receptor (Homo sapiens) (UniProt P04150); assay: ATG_GR_TRANS: Attagene TRANS-FACTORIAL HepG2 Assay for human Glucocorticoid Receptor (GR) (AID 2282978); settings: HepG2 Attagene TRANS GR reporter, mRNA transcription;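 note: activators score as hits since higher reporter transcript over DMSO is fitted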
# Sequence of Glucocorticoid receptor (Homo sapiens) (P04150 whole entry, looked up, the tested form may be a part): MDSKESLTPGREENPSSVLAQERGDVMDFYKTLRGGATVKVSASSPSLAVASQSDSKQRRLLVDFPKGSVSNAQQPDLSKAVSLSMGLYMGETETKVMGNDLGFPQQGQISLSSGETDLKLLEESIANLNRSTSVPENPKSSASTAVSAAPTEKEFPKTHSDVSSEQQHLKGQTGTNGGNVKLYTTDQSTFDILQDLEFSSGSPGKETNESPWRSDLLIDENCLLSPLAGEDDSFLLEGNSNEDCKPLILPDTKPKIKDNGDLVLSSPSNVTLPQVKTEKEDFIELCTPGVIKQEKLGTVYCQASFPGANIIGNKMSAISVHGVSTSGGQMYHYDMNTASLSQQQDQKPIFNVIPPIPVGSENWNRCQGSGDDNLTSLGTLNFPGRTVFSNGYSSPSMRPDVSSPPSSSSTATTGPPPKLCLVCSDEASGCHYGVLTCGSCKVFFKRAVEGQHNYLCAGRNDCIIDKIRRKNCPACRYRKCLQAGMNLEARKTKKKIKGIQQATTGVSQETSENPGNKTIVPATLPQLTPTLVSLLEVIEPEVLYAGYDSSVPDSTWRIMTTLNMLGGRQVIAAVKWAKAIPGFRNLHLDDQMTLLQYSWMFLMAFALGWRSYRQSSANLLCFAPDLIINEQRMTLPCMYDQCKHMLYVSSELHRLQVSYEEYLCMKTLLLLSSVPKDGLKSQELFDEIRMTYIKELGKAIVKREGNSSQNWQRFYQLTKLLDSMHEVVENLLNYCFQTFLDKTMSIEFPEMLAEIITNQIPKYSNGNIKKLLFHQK
# In short: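 Fluorescent capillary-electrophoresis quantitation of reporter mRNA is the readout, taken 24 h after dosing human HepG2 cells carrying transiently transfected GAL4-UAS reporter units activated by chimeric NR-GAL4 fusions; activity scored as induction over DMSO.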
# [3] = target: Oxysterols receptor LXR-alpha (Homo sapiens) (UniProt Q13133); assay: ATG_LXRa_TRANS: Attagene TRANS-FACTORIAL HepG2 Assay for human Liver X Receptor alpha (LXRa) (AID 2282980); settings: HepG2 Attagene TRANS reporter, LXRa transactivation
# Sequence of Oxysterols receptor LXR-alpha (Homo sapiens) (Q13133 whole entry, looked up, the tested form may be a part): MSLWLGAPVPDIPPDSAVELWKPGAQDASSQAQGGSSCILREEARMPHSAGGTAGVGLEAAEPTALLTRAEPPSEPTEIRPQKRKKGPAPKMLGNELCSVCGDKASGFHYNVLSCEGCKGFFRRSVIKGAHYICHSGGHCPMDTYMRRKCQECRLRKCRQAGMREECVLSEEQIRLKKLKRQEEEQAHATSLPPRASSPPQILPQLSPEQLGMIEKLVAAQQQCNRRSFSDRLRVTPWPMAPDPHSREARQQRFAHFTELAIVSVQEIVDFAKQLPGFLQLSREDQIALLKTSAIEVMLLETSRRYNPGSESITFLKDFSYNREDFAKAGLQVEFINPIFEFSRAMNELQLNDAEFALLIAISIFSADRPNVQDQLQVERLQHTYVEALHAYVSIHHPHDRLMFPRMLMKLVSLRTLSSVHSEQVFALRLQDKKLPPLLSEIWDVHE
# In short: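 In this multiplexed TRANS system, compounds act on HepG2 cells carrying GAL4-UAS reporter units and a receptor-GAL4 fusion for 24 h. Induced reporter RNA is amplified, fluorescently labelled and sized by capillary electrophoresis, with DMSO as baseline.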
# [4] = target: Oxysterols receptor LXR-beta (Homo sapiens) (UniProt P55055); assay: ATG_LXRb_TRANS: Attagene TRANS-FACTORIAL HepG2 Assay for human Liver X Receptor beta (LXRb) (AID 2282981); settings: HepG2 Attagene TRANS GAL4-LXRb reporter, mRNA
# Sequence of Oxysterols receptor LXR-beta (Homo sapiens) (P55055 whole entry, looked up, the tested form may be a part): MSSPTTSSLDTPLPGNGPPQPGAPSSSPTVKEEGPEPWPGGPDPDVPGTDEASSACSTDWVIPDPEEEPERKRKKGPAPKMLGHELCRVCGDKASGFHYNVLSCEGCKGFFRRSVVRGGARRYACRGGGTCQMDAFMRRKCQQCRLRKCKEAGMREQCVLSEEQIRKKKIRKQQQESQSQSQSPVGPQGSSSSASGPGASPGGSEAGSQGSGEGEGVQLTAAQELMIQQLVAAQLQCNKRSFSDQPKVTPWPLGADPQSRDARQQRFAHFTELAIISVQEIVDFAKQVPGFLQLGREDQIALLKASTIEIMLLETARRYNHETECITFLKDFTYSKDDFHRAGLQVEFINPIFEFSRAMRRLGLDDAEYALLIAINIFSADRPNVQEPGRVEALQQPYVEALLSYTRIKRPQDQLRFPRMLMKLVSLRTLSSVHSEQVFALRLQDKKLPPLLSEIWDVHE
# In short: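 In this TRANS format, exogenous chimeric NR-Gal4 protein activity, not endogenous factors, drives reporter expression in transfected human HepG2 cells. Exposure lasted 24 h; reporter mRNA was read by fluorescent capillary electrophoresis.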
# [5] = ATG_M_32_TRANS: Attagene TRANS-FACTORIAL HepG2 Assay for M32 Transcription Factor (Internal Marker) (AID 2282984); settings: HepG2 Attagene TRANS M32 internal marker reporter
# In short: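 Human hepatoma HepG2, transient MRTU transfection, 24 h treatment. RNA → RT-PCR → fluorescent primer extension → HpaI digest (2 h, 37 C) → CE. Positive-direction fit vs DMSO.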
# [6] = target: Transcriptional activator Myb (Homo sapiens) (UniProt P10242); assay: ATG_Myb_CIS: Attagene CIS-FACTORIAL HepG2 Assay for human Myeloblastosis (Myb) Proto-Oncogene Transcription Factor (AID 2282986; active = hit-call score of the fitted dose curve at least 0.9, where 1 is the maximum; inactive = score below 0.9); settings: HepG2 Attagene CIS-FACTORIAL Myb reporter transcription; actives raise or lower the signal
# Sequence of Transcriptional activator Myb (Homo sapiens) (P10242 whole entry, looked up): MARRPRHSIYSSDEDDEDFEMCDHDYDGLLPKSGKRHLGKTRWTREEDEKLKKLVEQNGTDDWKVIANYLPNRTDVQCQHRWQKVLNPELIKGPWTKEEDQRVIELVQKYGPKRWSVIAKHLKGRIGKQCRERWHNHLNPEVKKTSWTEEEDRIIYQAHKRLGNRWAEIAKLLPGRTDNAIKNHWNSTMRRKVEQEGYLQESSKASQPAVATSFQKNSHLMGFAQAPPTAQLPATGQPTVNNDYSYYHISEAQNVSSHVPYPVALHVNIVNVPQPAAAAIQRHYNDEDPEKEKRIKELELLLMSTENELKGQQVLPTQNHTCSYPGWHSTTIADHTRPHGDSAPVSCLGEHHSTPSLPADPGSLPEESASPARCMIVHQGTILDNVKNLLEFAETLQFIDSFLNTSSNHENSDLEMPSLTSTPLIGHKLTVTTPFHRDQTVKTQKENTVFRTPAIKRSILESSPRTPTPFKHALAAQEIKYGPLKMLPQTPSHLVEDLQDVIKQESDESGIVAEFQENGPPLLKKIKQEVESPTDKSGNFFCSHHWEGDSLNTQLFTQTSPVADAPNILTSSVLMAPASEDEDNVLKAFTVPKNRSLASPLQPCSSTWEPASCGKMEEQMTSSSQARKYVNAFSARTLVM
# In short: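 Reporter transcript levels, quantified by fluorescent RT-PCR and capillary electrophoresis, serve as the read-out. Transfected HepG2 cells carrying cis-promoter reporter units are dosed for 24 hours, and curves are fitted bidirectionally against DMSO controls.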
# [7] = target: Hepatocyte nuclear factor 4-alpha (Homo sapiens) (UniProt P41235); assay: ATG_HNF4a_TRANS: Attagene TRANS-FACTORIAL HepG2 Assay for human Hepatocyte Nuclear Factor 4 alpha (HNF4a) (AID 2282982); settings: HepG2 HNF4a transactivation reporter, mRNA readout
# Sequence of Hepatocyte nuclear factor 4-alpha (Homo sapiens) (P41235 whole entry, looked up, the tested form may be a part): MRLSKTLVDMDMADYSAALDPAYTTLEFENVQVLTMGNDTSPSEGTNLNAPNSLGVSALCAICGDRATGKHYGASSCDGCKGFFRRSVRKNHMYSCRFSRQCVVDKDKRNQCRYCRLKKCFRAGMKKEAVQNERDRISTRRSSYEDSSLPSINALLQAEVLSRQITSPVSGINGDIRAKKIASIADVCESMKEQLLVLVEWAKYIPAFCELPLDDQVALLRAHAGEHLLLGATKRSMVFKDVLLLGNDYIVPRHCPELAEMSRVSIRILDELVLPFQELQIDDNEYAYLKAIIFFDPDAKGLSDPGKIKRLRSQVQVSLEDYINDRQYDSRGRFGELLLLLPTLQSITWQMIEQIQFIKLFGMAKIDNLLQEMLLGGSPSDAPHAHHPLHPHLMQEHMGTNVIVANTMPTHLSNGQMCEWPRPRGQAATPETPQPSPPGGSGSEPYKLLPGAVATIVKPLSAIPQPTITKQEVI
# In short: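 Cells used were human HepG2, transiently carrying GAL4-UAS reporter units read out against exogenous NR-GAL4 chimeras. Reporter transcript levels after 24 h dosing were quantified by fluorescent RT-PCR and capillary electrophoresis.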
# [8] = target: Nuclear receptor subfamily 4 group A member 2 (Homo sapiens) (UniProt P43354); assay: ATG_NURR1_TRANS: Attagene TRANS-FACTORIAL HepG2 Assay for human Nuclear Receptor Related Protein 1 (NURR1) (AID 2282985); settings: HepG2 Attagene TRANS reporter, mRNA readout
# Sequence of Nuclear receptor subfamily 4 group A member 2 (Homo sapiens) (P43354 whole entry, looked up): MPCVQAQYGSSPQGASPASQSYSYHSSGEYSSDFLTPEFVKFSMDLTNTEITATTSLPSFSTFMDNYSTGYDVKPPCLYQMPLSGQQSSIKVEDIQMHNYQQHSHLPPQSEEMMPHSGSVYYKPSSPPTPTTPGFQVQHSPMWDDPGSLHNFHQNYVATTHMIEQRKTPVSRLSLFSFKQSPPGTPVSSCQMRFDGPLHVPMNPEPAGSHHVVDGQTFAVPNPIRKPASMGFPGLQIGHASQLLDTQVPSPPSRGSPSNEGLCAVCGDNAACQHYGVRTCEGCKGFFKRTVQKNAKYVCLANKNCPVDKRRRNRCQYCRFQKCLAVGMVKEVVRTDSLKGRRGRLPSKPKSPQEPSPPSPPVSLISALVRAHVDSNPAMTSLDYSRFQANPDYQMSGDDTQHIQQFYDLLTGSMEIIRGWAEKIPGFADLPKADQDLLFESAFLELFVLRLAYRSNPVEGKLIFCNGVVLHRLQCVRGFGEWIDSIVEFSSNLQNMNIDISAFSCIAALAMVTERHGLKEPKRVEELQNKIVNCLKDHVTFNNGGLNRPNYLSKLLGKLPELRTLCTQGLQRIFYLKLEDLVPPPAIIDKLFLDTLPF
# In short: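 After 24 h chemical dosing, total RNA from transiently transfected HepG2 cells was reverse-transcribed and reporter cDNA PCR-amplified, FAM-labelled and analysed by capillary electrophoresis. Activity fitted in positive direction, DMSO as negative control.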
# [9] = ATG_GAL4_TRANS: Attagene TRANS-FACTORIAL HepG2 Assay for GAL4 (Internal Marker) (AID 2282976); settings: HepG2 Attagene TRANS GAL4 internal marker reporter
# In short: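 Liver HepG2 line bearing multiplexed GAL4-UAS reporter constructs; 24 h chemical treatment. Transcripts were quantified as fluorescent fragments on capillary electrophoresis after RT-PCR and HpaI cut, with activity fitted upward from DMSO.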
# [10] = ATG_M_06_TRANS: Attagene TRANS-FACTORIAL HepG2 Assay for M06 Transcription Factor (Internal Marker) (AID 2282983); settings: HepG2 Attagene TRANS M06 internal marker reporter
# In short: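 Internal-marker background readout from a multiplexed TRANS reporter system in HepG2; 24 h dosing; mRNA induction quantified by RT-PCR plus capillary electrophoresis fluorescence; DMSO as negative control and baseline.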
compound,measurement,setting,value
N#Cc1c(Cl)cccc1Cl,outcome,[1],inactive
same,outcome,[2],inactive
same,outcome,[3],inactive
same,outcome,[4],inactive
same,outcome,[5],inactive
same,outcome,[6],inactive
CCCN(CC)CC1COC2(CCC(C(C)(C)C)CC2)O1 (stereo not given),outcome,[1],inactive
same,outcome,[2],inactive
same,outcome,[3],inactive
same,outcome,[7],inactive
same,outcome,[5],inactive
same,outcome,[6],inactive
COC(=O)NC(=S)Nc1ccccc1NC(=S)NC(=O)OC,outcome,[1],inactive
same,outcome,[2],inactive
same,outcome,[3],inactive
same,outcome,[7],inactive
same,outcome,[8],inactive
same,outcome,[6],inactive
Cc1nc(N(C)C)nc(OC(=O)N(C)C)c1C,outcome,[1],inactive
same,outcome,[2],inactive
same,outcome,[8],inactive
same,outcome,[6],inactive
C=C(C)CN(CC)c1c([N+](=O)[O-])cc(C(F)(F)F)cc1[N+](=O)[O-],outcome,[1],inactive
same,outcome,[9],inactive
same,outcome,[2],inactive
same,outcome,[10],inactive
same,outcome,[8],inactive
same,outcome,[6],inactive
CCOc1nc(F)cc2nc(S(=O)(=O)Nc3c(Cl)cccc3Cl)nn12,outcome,[1],inactive
same,outcome,[2],inactive
same,outcome,[3],inactive
same,outcome,[4],inactive
same,outcome,[7],inactive
same,outcome,[5],inactive
same,outcome,[8],inactive
same,AC50,[6],0.0229 µM (active)
Cc1cc(C)nc(Nc2ccccc2)n1,outcome,[1],inactive
same,outcome,[2],inactive
same,outcome,[3],inactive
same,outcome,[7],inactive
same,outcome,[10],inactive
same,outcome,[5],inactive
same,outcome,[6],inactive
CCSC(=O)N1CCCCCC1,outcome,[1],inactive
same,outcome,[3],inactive
same,outcome,[5],inactive
same,outcome,[8],inactive
same,outcome,[6],inactive
COCC(=O)N(c1c(C)cccc1C)C(C)C(=O)OC (stereo not given),outcome,[1],inactive
same,outcome,[5],inactive
same,outcome,[6],inactive
CCOc1nc(C(Cl)(Cl)Cl)ns1,outcome,[3],inactive
same,outcome,[4],inactive
same,outcome,[6],inactive
CC(C)Nc1nc(Cl)nc(NC(C)C)n1,outcome,[1],inactive
same,outcome,[3],inactive
same,outcome,[7],inactive
same,outcome,[10],inactive
same,outcome,[5],inactive
same,outcome,[8],inactive
same,outcome,[6],inactive
OC(c1ccc(Cl)cc1)(c1ccc(Cl)cc1)C(Cl)(Cl)Cl,outcome,[2],inactive
same,outcome,[7],inactive
same,outcome,[10],inactive
same,outcome,[6],inactive
Clc1nc(Cl)nc(Nc2ccccc2Cl)n1,outcome,[8],inactive
same,outcome,[6],inactive
Cn1c(-c2ccccc2)cc(-c2ccccc2)[n+]1C,outcome,[3],inactive
same,outcome,[4],inactive
same,outcome,[7],inactive
same,outcome,[5],inactive
same,outcome,[6],inactive
COCC(C)N(C(=O)CCl)c1c(C)csc1C (stereo not given),outcome,[10],inactive
same,outcome,[5],inactive
same,outcome,[8],inactive
same,outcome,[6],inactive
CO/N=C(/C1=NOCCO1)c1ccccc1Oc1ncnc(Oc2ccccc2Cl)c1F,outcome,[2],inactive
same,outcome,[3],inactive
same,outcome,[7],inactive
same,outcome,[5],inactive
same,outcome,[8],inactive
same,outcome,[6],inactive
Nc1c(Cl)c(F)nc(OCC(=O)O)c1Cl,outcome,[2],inactive
same,outcome,[4],inactive
same,outcome,[10],inactive
same,outcome,[8],inactive
same,outcome,[6],inactive
Cc1ccc(N=CN(C)C=Nc2ccc(C)cc2C)c(C)c1,outcome,[2],inactive
same,outcome,[10],inactive
same,outcome,[6],inactive
CNC(=O)Oc1cccc2ccccc12,outcome,[3],inactive
same,outcome,[8],inactive
same,outcome,[6],inactive
O=C(O)c1c(Cl)ccc2cc(Cl)cnc12,outcome,[6],inactive
CC1(C)CON(Cc2ccccc2Cl)C1=O,outcome,[1],inactive
same,outcome,[3],inactive
same,outcome,[7],inactive
same,outcome,[5],inactive
same,outcome,[6],inactive
COc1ccc(-c2ccccc2)cc1NNC(=O)OC(C)C,outcome,[2],inactive
same,outcome,[4],inactive
same,outcome,[10],inactive
same,outcome,[8],inactive
same,outcome,[6],inactive
CCNP(=S)(OC)O/C(C)=C/C(=O)OC(C)C (stereo not given),outcome,[3],inactive
same,outcome,[7],inactive
same,outcome,[10],inactive
same,outcome,[8],inactive
same,outcome,[6],inactive
COP(=S)(OC)Oc1ccc([N+](=O)[O-])c(C)c1,outcome,[9],inactive
same,outcome,[2],inactive
same,outcome,[3],inactive
same,outcome,[7],inactive
same,outcome,[10],inactive
same,outcome,[5],inactive
same,outcome,[8],inactive
same,outcome,[6],inactive
C=CCOC(=O)C(C)(C)OC(=O)c1cc(-n2c(=O)cc(C(F)(F)F)n(C)c2=O)ccc1Cl,outcome,[6],inactive
Clc1cccc(C(Cl)(Cl)Cl)n1,outcome,[1],inactive
same,outcome,[3],inactive
same,outcome,[10],inactive
same,outcome,[5],inactive
same,outcome,[6],inactive
CCNC(=O)NC(=O)C(C#N)=NOC,outcome,[7],inactive
same,outcome,[8],inactive
same,outcome,[6],inactive
Cc1cnc(C2=NC(C)(C(C)C)C(=O)N2)c(C(=O)O)c1 (stereo not given),outcome,[3],inactive
same,outcome,[7],inactive
same,outcome,[6],inactive
CN=C=S,outcome,[1],inactive
same,outcome,[3],inactive
same,outcome,[7],inactive
same,outcome,[10],inactive
same,outcome,[5],inactive
same,outcome,[6],inactive
CCOc1cc(C(C)(C)C)ccc1C1COC(c2c(F)cccc2F)=N1 (stereo not given),outcome,[7],inactive
same,outcome,[5],inactive
same,outcome,[6],inactive
CC1(C)CCC(=Cc2ccc(Cl)cc2)C1(O)Cn1cncn1 (stereo not given),outcome,[9],inactive
same,outcome,[2],inactive
same,outcome,[3],inactive
same,outcome,[10],inactive
same,outcome,[5],inactive
same,outcome,[8],inactive
same,outcome,[6],inactive
COC(=O)N(C(=O)N1CO[C@@]2(C(=O)OC)Cc3cc(Cl)ccc3C2=N1)c1ccc(OC(F)(F)F)cc1,outcome,[2],inactive
same,outcome,[4],inactive
same,outcome,[7],inactive
same,outcome,[5],inactive
same,outcome,[8],inactive
same,outcome,[6],inactive
CC1(C)C(C(=O)OC(C#N)c2cccc(Oc3ccccc3)c2)C1(C)C (stereo not given),outcome,[1],inactive
same,outcome,[4],inactive
same,outcome,[7],inactive
same,outcome,[10],inactive
same,outcome,[5],inactive
same,outcome,[8],inactive
same,outcome,[6],inactive
CCCCC(O)(Cn1cncn1)c1ccc(Cl)cc1Cl (stereo not given),outcome,[10],inactive
same,outcome,[8],inactive
same,outcome,[6],inactive
CCCCOCN(C(=O)CCl)c1c(CC)cccc1CC,outcome,[2],inactive
same,outcome,[3],inactive
same,outcome,[4],inactive
same,outcome,[7],inactive
same,outcome,[5],inactive
same,outcome,[8],inactive
same,outcome,[6],inactive
COC(=O)NS(=O)(=O)c1ccc(N)cc1,outcome,[10],inactive
same,outcome,[6],inactive
O=C1C2CC=CCC2C(=O)N1SC(Cl)(Cl)Cl (stereo not given),outcome,[1],inactive
same,outcome,[3],inactive
same,outcome,[7],inactive
same,outcome,[5],inactive
same,outcome,[6],inactive
CN/C(=N\[N+](=O)[O-])NCc1cnc(Cl)s1,outcome,[3],inactive
same,outcome,[10],inactive
same,outcome,[5],inactive
same,outcome,[6],inactive
Nc1cnn(-c2ccccc2)c(=O)c1Cl,outcome,[1],inactive
same,outcome,[3],inactive
same,outcome,[5],inactive
same,outcome,[6],inactive
CCC(C)n1c(=O)[nH]c(C)c(Br)c1=O (stereo not given),outcome,[7],inactive
same,outcome,[8],inactive
same,outcome,[6],inactive
O=P(O)(O)CCCl,outcome,[3],inactive
same,outcome,[4],inactive
same,outcome,[7],inactive
same,outcome,[10],inactive
same,outcome,[5],inactive
same,outcome,[8],inactive
same,outcome,[6],inactive
CNC(=O)N(C)c1nnc(C(C)(C)C)s1,outcome,[1],inactive
same,outcome,[3],inactive
same,outcome,[7],inactive
same,outcome,[10],inactive
same,outcome,[5],inactive
same,outcome,[8],inactive
same,outcome,[6],inactive
CCN(CC)c1nc(C)cc(OP(=S)(OC)OC)n1,outcome,[1],inactive
same,outcome,[7],inactive
same,outcome,[5],inactive
same,AC50,[8],62.9 µM (active)
same,outcome,[6],inactive
